Experiment [1] concerns the target Casein kinase I isoform gamma-2 (Homo sapiens) (UniProt P78368). As to conditions: at 1 µM.
Experiment [2] addresses Casein kinase I isoform gamma-3 (Homo sapiens) (UniProt Q9Y6M4). As to conditions: at 0.1 µM.
The target is the same in experiment [3]. As to conditions: at 1 µM.
In experiment [4] the target is Cyclin-dependent kinase 1 (Homo sapiens) (UniProt P06493). As to conditions: at 0.1 µM.
For experiment [5] the target is unchanged. As to conditions: at 1 µM.
Experiment [6] has as its target Cyclin-dependent kinase 2 (Homo sapiens) (UniProt P24941). As to conditions: at 0.1 µM.
For experiment [7] the target is unchanged. As to conditions: at 1 µM.
Experiment [8] shares this target. As to conditions: at 0.1 µM. This is another data set of the same source.
For experiment [9] the target is unchanged. As to conditions: at 1 µM. This is another data set of the same source.
Experiment [10] addresses CDK3/Cyclin E (Homo sapiens) (UniProt P24864+Q00526). As to conditions: at 0.1 µM.

Where “and” joins values, the source holds several entries; their conditions need not be identical. Identical values can stand only once.

The values that follow come from ChEMBL document CHEMBL1961873, “Compounds: GSK PKIS; Assays: Nanosyn kinase panel” (2012).

By inhibition is commonly meant the change of the read-out against control, counted positive when it falls.

Sequence of Cyclin-dependent kinase 1 (Homo sapiens) (P06493 whole entry, looked up): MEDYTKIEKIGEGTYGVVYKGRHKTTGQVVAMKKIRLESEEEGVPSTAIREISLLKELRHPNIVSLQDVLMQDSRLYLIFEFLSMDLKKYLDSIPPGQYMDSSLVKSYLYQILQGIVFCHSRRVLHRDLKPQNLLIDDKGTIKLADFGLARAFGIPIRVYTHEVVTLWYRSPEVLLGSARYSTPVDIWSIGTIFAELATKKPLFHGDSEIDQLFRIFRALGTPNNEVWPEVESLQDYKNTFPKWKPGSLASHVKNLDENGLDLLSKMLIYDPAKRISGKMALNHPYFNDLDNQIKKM
Sequence of Casein kinase I isoform gamma-2 (Homo sapiens) (P78368 whole entry, looked up, canonical isoform): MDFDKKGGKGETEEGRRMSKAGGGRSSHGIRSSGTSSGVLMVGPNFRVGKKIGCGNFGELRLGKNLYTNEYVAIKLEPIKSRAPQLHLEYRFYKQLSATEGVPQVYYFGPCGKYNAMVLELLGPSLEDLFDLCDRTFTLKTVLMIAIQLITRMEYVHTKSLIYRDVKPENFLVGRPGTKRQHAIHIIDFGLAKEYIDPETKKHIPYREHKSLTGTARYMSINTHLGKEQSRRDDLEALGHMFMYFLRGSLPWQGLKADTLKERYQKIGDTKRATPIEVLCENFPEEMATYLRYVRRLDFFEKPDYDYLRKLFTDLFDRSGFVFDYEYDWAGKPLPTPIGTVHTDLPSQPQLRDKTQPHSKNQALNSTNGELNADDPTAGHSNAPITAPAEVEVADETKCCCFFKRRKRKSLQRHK
Sequence of CDK3/Cyclin E (Homo sapiens) (P24864 whole entry, looked up): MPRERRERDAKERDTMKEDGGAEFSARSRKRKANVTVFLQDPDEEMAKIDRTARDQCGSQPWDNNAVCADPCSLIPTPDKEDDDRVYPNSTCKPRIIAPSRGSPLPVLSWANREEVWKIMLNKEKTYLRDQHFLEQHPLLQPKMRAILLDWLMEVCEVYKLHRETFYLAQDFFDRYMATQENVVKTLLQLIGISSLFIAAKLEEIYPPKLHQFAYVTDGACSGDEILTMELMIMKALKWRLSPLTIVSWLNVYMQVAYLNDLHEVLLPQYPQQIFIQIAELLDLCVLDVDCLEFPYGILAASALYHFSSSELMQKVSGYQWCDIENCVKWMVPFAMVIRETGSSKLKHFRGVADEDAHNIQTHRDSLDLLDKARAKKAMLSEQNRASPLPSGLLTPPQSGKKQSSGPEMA
Sequence of CDK3/Cyclin E (Homo sapiens) (Q00526 whole entry, looked up): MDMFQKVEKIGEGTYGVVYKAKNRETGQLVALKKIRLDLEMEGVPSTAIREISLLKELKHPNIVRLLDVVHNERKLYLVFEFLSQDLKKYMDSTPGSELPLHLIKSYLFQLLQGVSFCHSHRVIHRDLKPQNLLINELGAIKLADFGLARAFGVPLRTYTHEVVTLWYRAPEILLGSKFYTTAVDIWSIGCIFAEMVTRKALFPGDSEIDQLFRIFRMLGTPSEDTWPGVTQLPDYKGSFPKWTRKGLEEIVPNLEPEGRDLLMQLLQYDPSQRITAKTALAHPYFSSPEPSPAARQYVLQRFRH
Sequence of Casein kinase I isoform gamma-3 (Homo sapiens) (Q9Y6M4 whole entry, looked up, canonical isoform): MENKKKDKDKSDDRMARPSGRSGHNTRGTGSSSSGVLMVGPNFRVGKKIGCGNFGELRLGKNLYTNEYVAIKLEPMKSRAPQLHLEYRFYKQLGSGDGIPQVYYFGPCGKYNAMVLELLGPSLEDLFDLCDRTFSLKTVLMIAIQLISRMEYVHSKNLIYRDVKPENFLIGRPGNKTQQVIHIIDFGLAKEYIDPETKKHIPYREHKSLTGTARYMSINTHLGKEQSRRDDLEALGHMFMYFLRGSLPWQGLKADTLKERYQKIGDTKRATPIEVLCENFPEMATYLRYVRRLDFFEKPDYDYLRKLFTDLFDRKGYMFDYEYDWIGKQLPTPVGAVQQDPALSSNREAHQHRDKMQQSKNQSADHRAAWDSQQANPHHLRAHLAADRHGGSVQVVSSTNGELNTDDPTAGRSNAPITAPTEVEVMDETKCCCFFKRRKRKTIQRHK

As to `COc1ccc(-c2nn3ncccc3c2-c2ccnc(Nc3ccc(F)c(F)c3)n2)cc1`, the inhibition in [1] is 3.56%; in [2] it was 3.89%; in experiment [3], 3.22%; in experiment [4], -0.93%; in experiment [5], 2.75%; in [6], 0.74%. Further, the inhibition turned out to be 3.93% in experiment [7], 3.63% in [8], 3.97% in [9] and 1.3% in [10].

Take `CN1CCC(C(=O)Nc2n[nH]c3nc(-c4ccc(O)cc4)c(Br)cc23)CC1`: the inhibition is 2.84% and 1.66% in experiment [1]; -0.75% and 1.55% in experiment [2]; 3.27% and 0.25% in experiment [3]; 7.05% and 10.3% in experiment [4]; 43.7% and 42.6% in [5]; 16.2% and 18.6% in [6]. Also, the inhibition in experiment [7] was 63.1% and 63.2%; in [8] it was 9.58% and 5.38%; in experiment [9], 38.8% and 32.5%; in [10], 12.5% and 12.3%.

Regarding `Cc1cc(O)cc(C)c1/C=C/c1cncc(C(N)=O)c1`, the inhibition in [1] came out at 2.37%; in experiment [2] it was 2.87%; in experiment [3], 2.49%; in [4], 0.12%; in [5], 1.3%; in experiment [6], 1.56%. Also, the inhibition was 1.98% in experiment [7], 2.51% in experiment [8], 3.29% in experiment [9] and -0.91% in experiment [10].

On to `CCN1CCC(C(=O)Nc2n[nH]c3nnc(-c4cccc(F)c4F)cc23)CC1`, for which the inhibition in [1] was -0.17%; in experiment [2], 0.17%; in [3], 1.35%; in [4] it was 3.89%; in experiment [5] it was 22.6%; in experiment [6] it was 3.86%. The inhibition turned out to be 20.4% in experiment [7], 3.75% in [8], 12.4% in experiment [9] and 2.37% in [10].

As for `COc1cccc(-n2ncc3c(N/N=C/c4ccc(C(=O)NCCN(C)C)cc4)ncnc32)c1`, the inhibition in [1] was 8.69%; in experiment [2], 1.94%; in experiment [3] it was 11.9%; in [4] it was 44.7%; in experiment [5], 77.2%; in [6] it was 36.1%. Besides, the inhibition stood at 89.9% in experiment [7], 13.4% in experiment [8], 48.4% in experiment [9] and 5.6% in [10].

For the compound `COC(=O)Nc1nc2cc(Oc3ccc(NC(=O)Nc4ccccc4)cc3)ccc2[nH]1`, the inhibition in experiment [1] was 1.9%; in [2] it was 0.58%; in experiment [3] it was 1.63%; in experiment [4] it was 1.24%; in experiment [5], 1.72%; in experiment [6], 1.21%. In addition, the inhibition in experiment [7] was found to be 0.35%; in experiment [8], 1.69%; in experiment [9] it was 3.15%; in experiment [10], 2.16%.

`OCCCNc1nccc(-c2c(-c3ccc(F)cc3)nn3cc(C(F)(F)F)ccc23)n1`: the inhibition in experiment [1] came to 4.56%; in experiment [2], 1.62%; in [3] it was 7.33%; in experiment [4], 1.54%; in [5], 2.59%; in [6] it was 0.91%. Moreover, the inhibition in experiment [7] is -3.65%; in experiment [8], 0.52%; in experiment [9], 3.87%; in experiment [10] it was 1.49%.

On to `CC1(C)CC(n2cnc(-c3ccc(F)cc3)c2-c2ccnc(N)n2)CC(C)(C)N1`, for which the inhibition in [1] was 0.56%; in [2], -0.9%; in [3], 5.01%; in experiment [4], -0.29%; in [5], 0.21%; in experiment [6], 1.22%. Further, the inhibition was determined as 0.26% in experiment [7], 1.34% in experiment [8], 0.26% in experiment [9] and 2.06% in experiment [10].

For `COc1c(C(N)=O)cc(-c2ccc(Cl)cc2)cc1-c1ccc(S(N)(=O)=O)cc1`, the inhibition in experiment [1] was 5.53%; in [2], 3.12%; in [3], 5.9%; in experiment [4] it was 2.31%; in [5] it was -0.03%; in experiment [6] it was 3.12%. Besides, the inhibition in experiment [7] is 3.62%; in [8] it was 2.17%; in experiment [9], 3.13%; in [10], -4.73%.

Turning to `O=C(O[C@H]1CN[C@H](C#Cc2cc3ncnc(Nc4ccc5c(ccn5Cc5cc(F)ccc5F)c4)c3s2)C1)N1CCOCC1`, the inhibition is 5.86% in [1]; 2.96% in [2]; 4.98% in experiment [3]; -0.04% in experiment [4]; 1.97% in experiment [5]; 1.56% in [6]. Moreover, the inhibition amounted to 4.93% in [7], 3.67% in experiment [8], 2.07% in [9] and 4.08% in [10].

With `O=C1Nc2ccccc2/C1=C1\CCc2cc(O)ccc21`, the inhibition was found to be 8.01% in [1]; 4.01% in [2]; 6.11% in experiment [3]; 1.03% in experiment [4]; 3.82% in experiment [5]; 3.01% in [6]. Further, the inhibition in [7] is 5.49%; in experiment [8] it was 5.72%; in experiment [9], 10.6%; in [10] it was 4.58%.

Consider `Nc1ncnc2occ(-c3ccc(NC(=O)Nc4cc(C(F)(F)F)ccc4F)cc3)c12`, for which the inhibition in experiment [1] was 4.53% and -0.27%; in [2] it was 0.69% and 0.19%; in experiment [3], 6.26% and 0.91%; in experiment [4], 2.66% and 1.33%; in [5], 11.4% and 4.55%; in [6], 2.5% and 0.72%. The inhibition is 13.5% and 5.32% in [7]; 2.09% and 0.45% in experiment [8]; 15.5% and 5.95% in [9]; 1.13% and 2.46% in [10].

Take `c1ccc(-c2n[nH]cc2-c2ccnc(-c3ccc(OCCn4ccnc4)cc3)c2)nc1`: the inhibition in [1] was 4.02%; in [2] it was 0.42%; in experiment [3] it was 5.22%; in [4] it was -0.35%; in experiment [5], 1.46%; in [6], 1.03%. Further, the inhibition in experiment [7] is -8.72%; in [8] it was 2.23%; in experiment [9], 5.64%; in [10] it was 2.33%.

For `O=C(O[C@H]1CN[C@H](C#Cc2cc3ncnc(Nc4ccc(OCc5cccc(F)c5)c(Cl)c4)c3s2)C1)N1CCOCC1`, the inhibition is 5.59% in experiment [1]; 4.52% in experiment [2]; 3.53% in experiment [3]; 0.36% in [4]; 1.18% in experiment [5]; 1.57% in [6]. The inhibition in [7] was -1.38%; in experiment [8], 4.21%; in experiment [9], 2.99%; in experiment [10], 2.77%.

With `CCCNc1cccc(-n2ncc3c(N/N=C/c4ccncc4)ncnc32)c1`, the inhibition in experiment [1] came to 1.01%; in experiment [2] it was 1.29%; in [3], 0.9%; in experiment [4] it was 2.68%; in experiment [5] it was 22.5%; in [6], 7.1%. The inhibition in experiment [7] is 42.1%; in experiment [8] it was 1.17%; in [9], 9.16%; in experiment [10], 0.47%.

Take `FC(F)(F)CNc1nccc(-c2cnn3ncccc23)n1`: the inhibition in experiment [1] turned out to be 14.1%; in [2], 3.44%; in [3], 10.6%; in experiment [4] it was 4.59%; in experiment [5], 29.1%; in experiment [6], 1.79%. Further, the inhibition in experiment [7] turned out to be 14.1%; in experiment [8], 4.11%; in [9], 16.4%; in experiment [10] it was 1.36%.
